NR3A LBD binder – binders of NR3A ligand-binding domain, primary screen, biophysical, differential scanning fluorimetry, uHTS | Glutamate receptor ionotropic, NMDA 3A (GRIN3A) ligand-binding domain | NR3A LBD differential scanning fluorimetry, Tm shift; 0% = protein alone, 100% = glycine-bound protein | Tm shift relative to glycine control, % at 25 µM | actives 2.5% (n = 340,000);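 active = melting temperature shift of at least 10% of the positive control shift, at one fixed dose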
MPTP block – mitochondrial permeability transition pore inhibitors, primary screen, biochemical, isolated mouse mitochondria, absorbance. Ca2+ swelling absorbance, 30 min. inhibition, % at 10 µM. actives 1.4% (n = 360,000);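 active = inhibition of 50% or more, scaled per plate between neutral and stimulator controls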
ANO1 block – TMEM16A chloride channel inhibitors, primary screen, cell-based, HTS. HEK293 TMEM16A/YFP iodide influx fluorescence, ionomycin. normalized B-score (activity score, 25-100; higher = stronger inhibition) at 10 µM. actives 1.2% (n = 310,000). AID 588511, 2011;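 active = ratio plate-corrected score three or more library SD toward inhibition, starting fluorescence score within five deviations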;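 also: score derived from kinetic fluorescence span divided by baseline fluorescence per well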
Target sequence (Q8BHY3 whole entry, looked up): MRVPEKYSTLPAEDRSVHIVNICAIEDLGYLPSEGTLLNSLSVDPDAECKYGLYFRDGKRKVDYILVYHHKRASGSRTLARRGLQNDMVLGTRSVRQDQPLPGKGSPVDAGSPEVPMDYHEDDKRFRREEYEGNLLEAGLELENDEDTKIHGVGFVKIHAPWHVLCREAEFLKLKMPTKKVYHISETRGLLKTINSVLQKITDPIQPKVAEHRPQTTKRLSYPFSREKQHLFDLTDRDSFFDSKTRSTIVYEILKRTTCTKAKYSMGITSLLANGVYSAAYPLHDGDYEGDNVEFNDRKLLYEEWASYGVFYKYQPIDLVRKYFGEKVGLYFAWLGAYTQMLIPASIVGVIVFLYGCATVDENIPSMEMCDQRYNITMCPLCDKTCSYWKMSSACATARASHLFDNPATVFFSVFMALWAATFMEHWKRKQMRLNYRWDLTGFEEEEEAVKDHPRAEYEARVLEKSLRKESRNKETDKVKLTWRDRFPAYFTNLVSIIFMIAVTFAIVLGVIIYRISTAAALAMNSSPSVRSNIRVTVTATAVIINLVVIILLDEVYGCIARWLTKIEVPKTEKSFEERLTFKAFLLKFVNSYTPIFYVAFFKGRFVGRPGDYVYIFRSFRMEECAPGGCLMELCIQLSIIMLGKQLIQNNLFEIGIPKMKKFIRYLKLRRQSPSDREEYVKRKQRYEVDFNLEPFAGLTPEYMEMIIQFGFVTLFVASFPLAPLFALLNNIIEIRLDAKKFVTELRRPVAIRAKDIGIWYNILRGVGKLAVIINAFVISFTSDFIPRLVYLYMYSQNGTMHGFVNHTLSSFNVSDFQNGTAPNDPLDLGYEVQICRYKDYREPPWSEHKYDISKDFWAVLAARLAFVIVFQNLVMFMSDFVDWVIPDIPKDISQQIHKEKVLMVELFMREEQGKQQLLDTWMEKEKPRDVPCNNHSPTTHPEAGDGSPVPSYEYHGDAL
ANO1 activ – TMEM16A chloride channel activators or potentiators, primary screen, cell-based, HTS; actives 0.3% (n = 340,000); B-score at 10 µM; HEK293 TMEM16A/YFP-H148Q/I152L, iodide quench fluorescence; stronger effect = lower value; AID 623877, 2012;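 active = fluorescence-ratio B-score plate-corrected deviation score at least 3 library SD below zero, with starting fluorescence score within 5 deviations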;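 also: channel opened by trigger with iodide after compound preincubation; score built on the fluorescence ratio of max minus min over baseline; more negative score means more quench and so TMEM16A activation or potentiation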
CRFBP-R2 block – antagonists of CRF-BP/CRF-R2 complex, primary screen, cell-based, HEK293, calcium dye fluorescence, uHTS; CRF-induced calcium fluorescence; inhibition, % at 11.8 µM; actives 0.59% (n = 350,000); AID 588475, 2011;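 active = inhibition of the ligand-induced calcium signal above about 50% at the single tested concentration, limit read from the data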
CRFBP-R2 agonist – agonists of CRF-BP/CRF-R2 complex, primary screen, cell-based, HEK293, calcium dye fluorescence, uHTS. CRF-binding protein / CRF receptor 2 complex (human). calcium dye fluorescence (FLIPR); percent of saturating CRF peptide response. activation, % at 13.2 µM. actives 0.46% (n = 350,000);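 active = activation of at least 50%, plus an integration ratio under a set limit after plate pattern correction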
A number is an active result; – = inactive; · = no result shown. Most compounds without a hit are left out; they make up all but 5.1% or so of the library.

SMILES	NR3A LBD binder	MPTP block	ANO1 block	ANO1 activ	CRFBP-R2 block	CRFBP-R2 agonist
Cc1ccc(N2C(=O)C3C4C=CC(CNC(=S)Nc5ccc(Cl)cc5)(O4)C3C2=O)cc1 (stereo not drawn)	11.7	–	–	–	–	–
COc1cccc(/C(C)=N/NS(=O)(=O)c2ccc(Cl)cc2)c1	–	–	–	–	54	–
COc1ccc(/C=N/NC(=O)c2nc(Cl)c(Cl)c(N)c2Cl)cc1COc1ccc(F)cc1F	10	–	–	–	–	–
O=C(NCCCN1CCCC1=O)c1ccc(Cl)c(S(=O)(=O)N2CCCCC2)c1	–	–	·	–	–	–
Cc1ccc(N/N=C(/Sc2nnnn2-c2ccccc2)C(=O)c2ccccc2)cc1	–	–	–	–	–	–
O=C(CCS(=O)(=O)c1ccccc1)NCc1ccccc1	–	–	–	–	–	–
Cc1ccc2oc(=O)c(/C=C(\O)c3ccccc3)nc2c1	–	–	–	–	–	71
CCOc1ccc(Oc2ccc(C(F)(F)F)cc2NC(=O)C2=COCCO2)cc1	–	–	·	–	–	–
CCOc1ccc(N/C=C/C(=O)c2ccc(OC)cc2)c([N+](=O)[O-])c1	19.8	–	–	–	–	–
Cc1ncc(C[n+]2ccc(C)c(C)c2)c(N)n1	–	–	–	–	–	–
O=C(CSc1nnc(C2COc3ccccc3O2)o1)N1CCCCC1 (stereo not drawn)	–	–	–	–	–	–
O=C(/C=C/[C@H]1O[C@@H](n2ccc(=O)[nH]c2=O)[C@H](O)[C@@H]1O)NCCc1c[nH]c2ccccc12	·	–	·	·	·	·
COc1ccc(C2=NS(=O)(=O)N(C)C(C(=O)N3CCN(C)CC3)=C2)cc1	–	–	–	–	–	–
Cc1cc(C)c(S(=O)(=O)/N=C2\C=CC(=O)C(Cl)=C2)c(C)c1	12	–	–	–	–	–
CCOC(=O)c1cc(C#N)c(SC)nc1-c1ccccc1	–	–	–	–	–	–
CCN1C(=O)/C(=C\C=C\c2ccccc2[N+](=O)[O-])SC1=S	–	–	·	–	68.6	–
O=C(CS(=O)(=O)c1ccc(Cl)cc1)Nc1nnc(-c2cccs2)o1	–	–	–	–	–	–
Cc1ccc(NC(=O)NCC2CC2(Cl)Cl)cc1 (stereo not drawn)	–	–	–	–	–	–
Cc1ccc(C(C(=O)NC2CCCCC2)N(CC2CCCO2)C(=O)CCCC(=O)Nc2ccccn2)cc1 (stereo not drawn)	–	–	–	–	–	–
Cc1cccc(C)c1NC(=O)C(C)NCc1cccs1 (stereo not drawn)	·	–	·	·	–	–
COc1ccc(C(C)=O)cc1COC(=O)CCNS(=O)(=O)c1ccc(C)c(C)c1	–	–	–	–	–	–
CC(C)c1ccc2[nH]c(O)c(N=NC(=O)c3cccc(S(=O)(=O)Nc4ccc(Cl)cc4)c3)c2c1	43.0	–	–	–	–	–
Cc1cccc(NC(=O)CSc2nc3nc4c(cc3c(=O)n2-c2ccccc2)CCCC4)c1	19	–	–	–	–	–
O=C(/C=C/c1ccc(F)cc1)Nc1ccc(S(=O)(=O)N2CCOCC2)cc1	22.5	–	–	–	–	–
CN(C)c1ncnc2c1NC1=C(S2)C(=NCCCC(=O)O)CC(C)(C)C1	–	–	–	–	52	–
SMILES	NR3A LBD binder	MPTP block	ANO1 block	ANO1 activ	CRFBP-R2 block	CRFBP-R2 agonist
O=C(COc1ccc(/C=N/NC(=O)c2ccccc2O)cc1)Nc1ccc([N+](=O)[O-])cc1	37	–	–	–	–	–
O=C(Nc1ccc(Cl)c(S(=O)(=O)N2CCOCC2)c1)c1ccc(OCC2CCCO2)cc1 (stereo not drawn)	–	–	100	–	–	–
CS(=O)(=O)NCCCNc1ccc(Cl)cc1[N+](=O)[O-]	–	–	–	–	–	–
CCCCCCOC1(c2ccccc2)OC(=O)c2ccccc21 (stereo not drawn)	–	–	25	–	–	–
O=C(/C=C/c1cccc([N+](=O)[O-])c1)NCc1ccccc1	–	–	–	–	–	–
COC(=O)c1cccc(NC(=O)NC(=O)c2ccccc2Cl)c1	–	–	–	–	–	–
